Only some compounds are listed: those with a hit (about 0.78% of all), similar ones and a draw of the others.
CCT chaperon mod: High-Throughput Screening for Modulators of Cytosolic Chaperonin Activity | purified chaperonin ATPase assay, HTRF ADP detection, 30 min | activity change, % (test concentration not listed), hits read low | 360,000 compounds, 0.3% hits | AID 651819, 2012; in the data active = activity change below about -30%; note: % is set by controls: 0 for no effect and ±100 for the full control effect
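Nucleotide hydrolysis assay: TRiC at 20–40 nM final (set by batch activity) with 10 uM ATP, 30 min at 37 °C, in presence of 76 uM compound. Detection by competitive ADP HTRF, 30 min ambient.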
GLS inh: qHTS for Inhibitors of Glutaminase (GLS); Glutaminase kidney isoform, mitochondrial (Homo sapiens), O94925; Potency, µM (series often up to 45.5 µM), for inactives: at the highest dose activity change, negative = inhibition, usual class: inhibitors; GLS enzymatic activity, qHTS titration; AID 624170, 2012; 410,000 compounds, 0.21% hits; note: potency is the fitted concentration of half-maximal effect; % is set by controls: 0 for no effect and ±100 for the full control effect
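hKGA in 45 mM KH2PO4 pH 8.2, 0.02% Tween-20 with pin-transferred compounds; 1 mM L-glutamine (stock) plus glutamate oxidase/HRP/Amplex Red coupling added. Fluorescence read initially and after 30 min at RT.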
PGK inhibitor: qHTS Assay to Find Inhibitors of Phosphoglycerate Kinase; PGK/GAPDH coupled, Kinase-Glo luminescence, 60 min; Potency, µM (doses to about 57.5 µM), for the others: top-dose activity change, negative = inhibition, actives largely listed as inhibitors; 380,000 compounds, 0.043% hits; AID 602233, 2012; note: potency is the fitted concentration of half-maximal effect; % is set by controls: 0 for no effect and ±100 for the full control effect; nearly all actives have a fitted effect of over 60% in size
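Luminescent ATP detection (Kinase-Glo Plus) follows a 60-minute room-temperature incubation, with wells lacking PGK as controls. Buffer: 100 mM TEA (pH 7.6), 5 mM MgCl2, 0.01% Tween-20. Coupling enzyme GAPDH (100 nM final) supplies unstable 1,3-BPG in-well.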
PI4K2A block: qHTS for small molecular inhibitors of PI4K2A. purified PI4K2A, ADP-Glo luminescence, 1 h; stronger effect = lower value. activity change, negative = inhibition, % at 76.9 µM. 420,000 compounds, 0.13% hits; in the data active = activity change below about -50%; inconclusive = mostly about -30% to -49%;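 note: -100% = wells without enzyme as full effect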
Target sequence (Q9BTU6 whole entry, looked up): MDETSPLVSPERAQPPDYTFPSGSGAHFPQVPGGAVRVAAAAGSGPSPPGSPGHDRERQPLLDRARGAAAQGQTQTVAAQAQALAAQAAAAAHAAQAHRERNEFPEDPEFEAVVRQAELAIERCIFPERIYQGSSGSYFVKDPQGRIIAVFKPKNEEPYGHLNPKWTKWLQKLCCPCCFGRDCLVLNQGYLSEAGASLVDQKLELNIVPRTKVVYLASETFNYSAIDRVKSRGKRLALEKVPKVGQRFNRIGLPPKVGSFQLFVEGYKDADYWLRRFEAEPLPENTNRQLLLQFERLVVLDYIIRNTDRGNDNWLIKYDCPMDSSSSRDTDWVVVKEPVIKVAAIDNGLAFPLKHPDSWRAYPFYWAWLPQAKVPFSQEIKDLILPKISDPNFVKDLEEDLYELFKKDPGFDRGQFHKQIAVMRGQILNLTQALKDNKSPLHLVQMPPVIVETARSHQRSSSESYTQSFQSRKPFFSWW
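In this quantitative HTS, ADP production by PI4K2A was quantified luminescently after 1 h at ambient temperature; 100 microM adenosine served as plate-quality control.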
PINK1 modulator: A Quantitative High throughput Screen to Identify Chemical Modulators of PINK1 Expression | PINK1 immunofluorescence, high-content cytometry, 24 h | Potency, µM (top dose mostly 76.6 µM), for the others: top-dose activation (PINK1 increase), hits mostly activators | 410,000 compounds, 0.2% hits; active = well fitted activation curve with a large enough effect; inconclusive = small, poorly fitted or top-dose-only effect; cell line not stated here; note: potency is the fitted concentration of half-maximal effect; % of control where 0% means no effect; nearly all actives have a fitted effect of over 65% in size
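A stable cell line was treated with compounds at 5 concentrations for 24 hours, with CCCP as control. PINK1 levels and mitochondrial localization were measured by immunofluorescence with mitochondrial, cell and nuclear markers after fixation, read by laser-scanning cytometry.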
* = called active by the depositor; i = inactive; ? = inconclusive; . = not tested or not shown; [ ] = remark or other dose. Unless noted, calls come from the whole dose curve; as a rule, active = well fitted curve in the direction sought with a large enough effect; inconclusive = small, poorly fitted or top-dose-only effect, or another doubt; inactive = no such curve, though single readings can be large; an effect the other way counts as inactive or inconclusive.

SMILES	CCT chaperon mod	GLS inh	PGK inhibitor	PI4K2A block	PINK1 modulator
COc1ccccc1C(=O)N[C@@H]1c2ccccc2C2(CCN(Cc3ccc(C)o3)CC2)[C@H]1O	.	.	.	.	1.2%
COc1ccccc1N1C(=O)C2CC(C)=C(C)CC2C1=O (centres undefined)	-5.2	-0.5%	.	-1.5	5.8%[38.3 µM]
CN(C)S(=O)(=O)c1cccc(NC(=S)Nc2cc(Cl)cc(Cl)c2)c1	0.3	-7.4%	-1.1%	-4.3	?
COc1cc(/C=C(\C#N)c2[nH]nc(N)c2C#N)cc(OC)c1O	0.0	10µM*	-2.6%	6.1	10.6%
Cc1cc(SCC(=O)c2ccc3c(c2)OCO3)nc2ccccc12	-69.4*	-4.3%	-0.2%	-0.3	1.7%[38.3 µM]
O=C(Cn1cnc2ccccc2c1=O)NCC(=O)N1CCN(Cc2ccc3c(c2)OCO3)CC1	-0.7	-12.0%	i	4.8	3.3%
CN(C)C(CNC(=O)c1cccc(S(=O)(=O)N(C)C)c1)c1ccccc1 (centres undefined)	0.5	4.3%	i	5.5	0.1%
O=C(NCc1ccccn1)C1CCCN(S(=O)(=O)c2cc(Cl)ccc2Cl)C1 (centres undefined)	0.7	8.8%	-1.4%	-2.0	0.6%
CCOC(=O)C1C(c2ccc(O)c(OC)c2)NC(=S)NC1(O)C(F)(F)F (centres undefined)	-0.3	50.2%	.	-2.8	0.7%
COc1ccc(-c2cccc3c2OC(CNC(=O)c2ccccc2-n2cccn2)C3)nn1 (centres undefined)	.	.	.	.	-0.7%
CCSc1nsc(NC(=O)Nc2ccc(F)cc2F)n1	-0.3	-0.8%	i	-1.8	22.4µM*
O=C(Cc1c[nH]c2ccccc12)N1CCC(n2c(C3CCCO3)nc3cc(C(F)(F)F)ccc32)CC1 (centres undefined)	.	.	.	.	-0.4%
Cc1ccccc1C(=O)Nc1nc(-c2ccc(Br)cc2)ns1	.	7.7%	-0.5%	-2.9	25.1µM*
Cc1cccc(-c2cnc(C)nc2C2CCCN(C(=O)c3cccc(Cn4cccn4)c3)C2)c1 (centres undefined)	.	.	.	.	0.7%
CCOc1ccc(CN2CCOc3ccc(C(O)c4cccnc4)cc3C2)cc1 (centres undefined)	.	.	.	.	0.3%
CCOC(=O)c1sc(=NC(=O)c2ccc(OC(C)C)cc2)n(C)c1C	-33.8*	0.4%	-1.5%	0.0	4.0%
CCOC(=O)C1C(c2ccccc2)NC(=S)NC1(C)O (centres undefined)	-0.4	2.82µM*	-2.2%	0.6	0.5%
COc1cc(OC)c(C(=O)CCC(=O)O)cc1OC	-31.0*	11.1%	-8.8%	2.4	9.4%
COc1ccc(/C=C/C(=O)O)cc1S(=O)(=O)NC1CCS(=O)(=O)C1 (centres undefined)	-96.9*	9.7%	?	2.6	1.3%
O=C(O)c1cccc(-n2cccc2/C=C\[N+](=O)[O-])c1	0.0	103.3%	-27.9%	-4.5	1.6%
COc1ccccc1CN1C(=O)c2cccc3cccc(c23)C1=O	-6.6	7.94µM*	-2.2%	1.5	15.6%
Cc1cc(N2CCC(C)CC2)nc(NCc2ccccc2)n1	-1.3	-0.6%	-4.1%	3.7	35.5µM*
C/C=C/c1ccc(OCCCCN2CC(C)CC(C)C2)c(OC)c1 (centres undefined)	-0.1	-2.9%	i	1.5	-0.4%
Cc1ccc(C(=O)O/N=C(\N)c2ccccn2)c(Cl)c1	-2.5	-2.2%	?	-70.1*	-0.6%
O=C1C(=O)c2cccnc2-c2ncccc21	-1.3	-14.9%	.	-73.8*	-1.4%
SMILES	CCT chaperon mod	GLS inh	PGK inhibitor	PI4K2A block	PINK1 modulator
CC(C)(C)NC(=O)[C@H]1CC[C@H]2[C@@H]3CC=C4C=C(C(=O)O)CC[C@@]4(C)[C@H]3CC[C@]12C	.	-2.4%	.	.	.
O=C(NCCCn1ccnc1)c1ccc2ccccc2c1	1.9	-4.2%	-5.4%	7.4	0.1%
CCOc1nc(-c2ccc(OC)cc2)ccc1-c1noc(C)n1	-0.1	3.3%	6.3%	-3.1	-2.0%[38.3 µM]
C[C@@H]1CN(Cc2ccc3c(c2)CN(C(=O)c2ccc(Oc4ccccc4)o2)CCO3)C[C@H](C)O1	.	.	.	.	2.1%
O=C(CCc1nc2ccccc2s1)N1CCOc2ccc(CN3CCc4sccc4C3)cc2C1	.	.	.	.	0.5%
Cc1ccc(C(=O)NC2CCN(CC(=O)Nc3ccccc3Cl)CC2)cc1	-36.7*	-6.3%	-5.7%	-0.5	-1.6%
Cc1noc(C)c1C(=O)Nc1c(F)cc(F)cc1Br	-0.1	0.8%	1.5%	0.1	5.1%[38.3 µM]
NC(=O)COc1ccc(C(=O)/C=C2/C(=O)Nc3ccccc32)cc1	-18.7	9.2%	5.2%	-1.8	-1.1%
O=C(CCCN1C(=O)C(c2ccccc2)Oc2cccnc21)NCCc1ccc(Cl)cc1 (centres undefined)	-125.1*	-11.8%	-7.8%	-6.8	-0.1%
O=C(Nc1cccc(NC(=O)c2ccco2)c1)c1ccc2c(c1)OCCO2	-2.3	7.0%	-3.5%	0.0	3.5%
CCN(CC)S(=O)(=O)c1ccc(C)c(NC(=O)COc2ccc3c(C)cc(=O)oc3c2)c1	-1.3	0.1%	-6.9%	3.3	7.4%
O=C(Nc1nc2ccccc2[nH]1)c1ccccc1F	2.9	-4.6%	8.91µM*	-79.9*	7.9%
O=C(NCC1Cc2cccc(-c3nccs3)c2O1)c1ccnc(Cl)c1 (centres undefined)	.	.	.	.	1.1%
C[n+]1cccc2c(Br)ccc([O-])c21	-0.7	-16.4%	4.7%	-61.1*	0.3%
CCOc1ccccc1NC=C1C(=O)OC2(CCCCC2)OC1=O	-37.6*	-3.6%	-0.7%	2.4	.
Cc1nn(-c2ccccc2)c(C)c1CC(=O)NCC1Cc2cc(F)cc(-c3cccnc3)c2O1 (centres undefined)	.	.	.	.	0.1%
O=C(Nc1ccc2c(c1)OCCO2)c1oc2ccccc2c1NC(=O)C1CC1	-45.3*	5.9%	i	-2.1	1.4%
O=C(c1ccc(F)cc1)C1CCN(C(=O)Nc2ccc(F)cc2)CC1	-33.9*	-9.8%	i	3.9	1.1%
CC1CCN(C(C(=O)Nc2ccc3c(c2)OCO3)c2ccccc2)CC1 (centres undefined)	-84.0*	8.6%	-8.5%	-0.2	7.4%
Cc1ccc(S(=O)(=O)Oc2ccc(/C=C(/NC(=O)c3ccccc3)C(=O)Nc3ccccc3)cc2)cc1	-66.8*	3.6%	i	-8.1	0.2%
CN(CC(=O)Nc1ccc(F)cc1)C(=O)COC(=O)c1ccc(-c2ccccc2)cc1	-31.2*	-3.1%	6.6%	-0.8	7.4%

Screens from PubChem.
